Laboratory results published in PubChem BioAssay (EPA / NIEHS).
The source made the active and inactive calls. The calls were made as follows: active = hit-call score of the fitted dose curve at least 0.9, where 1 is the maximum; inactive = score below 0.9.

Assay: CEETOX_H295R_OHPREG: CeeTox H295R High-throughput Steroidogenesis Assay for OH-Pregnenolone (OHPREG) (AID 2283434)
Conditions: actives raise or lower the signal
Procedure, shortened: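 H295R cells pre-stimulated 48 h with 10 uM forskolin, then exposed 48 h to chemical in 0.1% DMSO. 17alpha-hydroxypregnenolone in medium quantified by MTBE extraction and HPLC-MS/MS; bidirectional fit versus DMSO, viability checked by MTT.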
For `Cc1cccc(N)c1N`, the AC50 was 27 µM (active).
For `Cc1cc(N=Nc2ccccc2C)ccc1N`, the outcome was “inactive”.
For `CCC(C)c1ccc(O)cc1` (stereo unspecified), the outcome was “inactive”.
With `CC(C)(C)C(O)(CCc1ccc(Cl)cc1)Cn1cncn1` (stereo unspecified) the AC50 was 0.503 µM (active).
With `O=C(Nc1ccccc1)c1ccccc1I` the AC50 was 32.3 µM (active).
In the case of `Cn1cc(-c2ccccc2)c(=O)c(-c2cccc(C(F)(F)F)c2)c1`, the outcome is reported as “inactive”.
With `COP(=S)(OC)SCN1C(=O)c2ccccc2C1=O` the outcome was “inactive”.
With `Nc1ccc(Oc2ccc(N)cc2)cc1` the AC50 was 5.04 µM (active).
With `Nc1ccc(N=Nc2ccccc2)cc1` the AC50 was 50 µM (active).
In the case of `Nc1ccc(Cc2ccc(N)cc2)cc1`, the AC50 is reported as 4.31 µM (active).
With `CCOC(=O)[C@]1(c2ccccc2)Oc2ccccc2[C@@H]1N` the AC50 was 1.4 µM (active).
For `CC(C)N(Cc1ccccc1)C(=O)C(C)(C)C`, the outcome was “inactive”.
For `C[C@]12C=CC3=C4CCC(=O)C=C4CC[C@H]3[C@@H]1CC[C@@H]2O`, the AC50 was 13.2 µM (active).
With `Nc1ccc(Cl)cc1N` the AC50 was 1.41 µM (active).

Assay: CEETOX_H295R_OHPROG: CeeTox H295R High-throughput Steroidogenesis Assay for OH-Progesterone (OHPROG) (AID 2283435);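 as to AC50: human adrenal H295R cells primed 48 h with 10 µM forskolin; 17alpha-hydroxyprogesterone secreted into medium measured by HPLC-MS/MS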
Conditions: actives raise or lower the signal
Procedure, shortened: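 H295R, 10 uM forskolin prestim 48 h; cmpd in 0.1% DMSO 48 h; medium MTBE-extracted, HPLC-MS/MS for OH-progesterone; 7-pt std curve; bidirectional fit vs DMSO; MTT viability, chemicals diluted until viability >/=70%.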
In the case of `Cc1cccc(N)c1N`, the AC50 is reported as 18.5 µM (active).
For `Cc1cc(N=Nc2ccccc2C)ccc1N`, the AC50 was 1.79 µM (active).
With `CCC(C)c1ccc(O)cc1` (stereo unspecified) the AC50 was 22.5 µM (active).
For `CC(C)(C)C(O)(CCc1ccc(Cl)cc1)Cn1cncn1` (stereo unspecified), the AC50 was 0.552 µM (active).
With `O=C(Oc1ccc(Br)cc1)N1CCN2CCC1CC2` the AC50 was 12.8 µM (active).
With `O=C(Nc1ccccc1)c1ccccc1I` the AC50 was 40.9 µM (active).
With `Cn1cc(-c2ccccc2)c(=O)c(-c2cccc(C(F)(F)F)c2)c1` the outcome was “inactive”.
For `COP(=S)(OC)SCN1C(=O)c2ccccc2C1=O`, the outcome was “inactive”.
For `Nc1ccc(Oc2ccc(N)cc2)cc1`, the outcome was “inactive”.
For `Nc1ccc(N=Nc2ccccc2)cc1`, the AC50 was 12.6 µM (active).
With `Nc1ccc(Cc2ccc(N)cc2)cc1` the AC50 was 4.68 µM (active).
In the case of `CCOC(=O)[C@]1(c2ccccc2)Oc2ccccc2[C@@H]1N`, the AC50 is reported as 3.16 µM (active).
For `CC(C)N(Cc1ccccc1)C(=O)C(C)(C)C`, the outcome was “inactive”.
For `Nc1ccc(Cl)cc1N`, the outcome was “inactive”.

Assay: CEETOX_H295R_ANDR: CeeTox H295R High-throughput Steroidogenesis Assay for Androstenedione (ANDR) (AID 2283436)
Conditions: actives raise or lower the signal
Procedure, shortened: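 H295R cells, following OECD 456 with minor changes, exposed to chemicals for 48 h. Androstenedione in the medium was quantified by HPLC-MS/MS after MTBE extraction. Fitting was bidirectional versus DMSO; chemicals were diluted until MTT viability was ≥70%.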
For `Cc1cc(N=Nc2ccccc2C)ccc1N`, the outcome was “inactive”.
With `O=C(Nc1ccccc1)c1ccccc1I` the outcome was “inactive”.
In the case of `CC(C)N(Cc1ccccc1)C(=O)C(C)(C)C`, the outcome is reported as “inactive”.
For `C[C@]12C=CC3=C4CCC(=O)C=C4CC[C@H]3[C@@H]1CC[C@@H]2O`, the AC50 was 90.1 µM (active).
For `Nc1ccc(Cl)cc1N`, the outcome was “inactive”.

Assay: CEETOX_H295R_CORTIC: CeeTox H295R High-throughput Steroidogenesis Assay for Corticosterone (CORTIC) (AID 2283437);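 also: corticosterone secreted into medium quantified by mass spectrometry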;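 as to AC50: human H295R adrenal cells prestimulated with forskolin before chemical exposure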
Conditions: actives raise or lower the signal
Procedure, shortened: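 H295R adrenal cells prestimulated 48 hours with 10 uM forskolin, then exposed 48 hours to chemical in 0.1% DMSO. Corticosterone in medium measured by HPLC-MS/MS after MTBE extraction; MTT viability in the same wells; bidirectional fit versus DMSO.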
With `Cc1cccc(N)c1N` the outcome was “inactive”.
For `Cc1cc(N=Nc2ccccc2C)ccc1N`, the AC50 was 2.24 µM (active).
For `CCC(C)c1ccc(O)cc1` (stereo unspecified), the outcome was “inactive”.
With `CC(C)(C)C(O)(CCc1ccc(Cl)cc1)Cn1cncn1` (stereo unspecified) the outcome was “inactive”.
With `O=C(Oc1ccc(Br)cc1)N1CCN2CCC1CC2` the outcome was “inactive”.
For `O=C(Nc1ccccc1)c1ccccc1I`, the outcome was “inactive”.
With `Cn1cc(-c2ccccc2)c(=O)c(-c2cccc(C(F)(F)F)c2)c1` the outcome was “inactive”.
In the case of `COP(=S)(OC)SCN1C(=O)c2ccccc2C1=O`, the outcome is reported as “inactive”.
With `Nc1ccc(Oc2ccc(N)cc2)cc1` the AC50 was 0.493 µM (active).
In the case of `Nc1ccc(N=Nc2ccccc2)cc1`, the outcome is reported as “inactive”.
For `Nc1ccc(Cc2ccc(N)cc2)cc1`, the outcome was “inactive”.
For `CCOC(=O)[C@]1(c2ccccc2)Oc2ccccc2[C@@H]1N`, the AC50 was 0.33 µM (active).
For `Nc1ccc(Cl)cc1N`, the outcome was “inactive”.
